# Source: PubChem
# NS1 function inh – qHTS Assay for Inhibitors of Influenza NS1 Protein Function | Potency, µM (top dose mostly 46.1 µM), inactives show at the top dose activity, positive = more growth | 0.4% of 270,000 active; calls by dose curve; further: actives are rising curves; nearly all actives have a fitted effect of over 50% in size
#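 OD600 was taken as the measure of yeast growth restored by compound in an NS1-expressing S. cerevisiae strain. Cells had been washed out of glucose medium and diluted 1:100 into galactose -URA medium, pH 6.0.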
# RE007 growth inh – qHTS Assay for Inhibitors of the HIV-1 protein Vpr; S. pombe RE007 Vpr strain, BacTiter-Glo ATP luminescence, 24 h; Potency, µM (titrated, usually from 92.2 µM), for inactives: at the highest dose activity change, negative = less growth, most hits filed as inhibitors; 0.21% of 360,000 active; AID 651644, 2012; active means well fitted falling curve with a large enough effect; inconclusive means small, poorly fitted or top-dose-only effect; inactive means no such curve, though single readings can be large or run the other way; further: on the % scale 0 is the no-effect control and ±100 the full control effect; nearly all actives have a fitted effect of over 50% in size
#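 Fission yeast RE007 carrying one integrated HIV-1 vpr copy, seeded at OD 0.01 in PMG+AL medium with 23 nL pinned compound. Grown 24 h at 30 degrees; viability read by BacTiter-Glo luminescence after 5 min.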
# Pf growth 48h – Primary qHTS for delayed death inhibitors of the malarial parasite plastid, 48 hour incubation. P. falciparum luciferase growth in erythrocytes, 48 h. Potency, µM (series often up to 28.7 µM), inactives show top-dose activity change, negative = inhibition, actives largely listed as inhibitors. 5.9% of 310,000 active; further: on the % scale 0 is the no-effect control and ±100 the full control effect
#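 A one-generation exposure of luciferase-tagged malaria parasites in RPMI 1640/Albumax erythrocyte culture, 37 C and 5% CO2. Inhibition is inferred from decreased luminescence after adding detection reagent.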
# SARS PLpro yeast – qHTS of Yeast-based Assay for SARS-CoV PLP; AID 485353, 2010; 0.19% of 330,000 active; Potency, µM (titrated, usually from 32.9 µM), for inactives: at the highest dose activity, positive = growth rescue, hits mostly activators; S. cerevisiae expressing SARS-CoV PLpro, growth rescue; calls by dose curve; further: 0% is about no effect; nearly all actives have a fitted effect of over 55% in size
# Pf growth 96h – Primary qHTS for delayed death inhibitors of the malarial parasite plastid, 96 hour incubation; AID 504834, 2011; Potency, µM (highest dose often 28.7 µM), for the others: top-dose activity change, negative = inhibition, most hits filed as inhibitors; P. falciparum luciferase reporter growth, 96 h; 6.9% of 320,000 active; further: on the % scale 0 is the no-effect control and ±100 the full control effect
#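 Erythrocytes infected with luciferase-expressing P. falciparum were dispensed at 2% hematocrit and 0.05% parasitemia (final), then incubated with compounds 96 hours at 37 C in 5% CO2. Luminescence after detection reagent addition reported growth.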
# * = called active by the depositor; ? = inconclusive; · = no result shown; [ ] = dose if it differs, or a comment. Shown are actives, neighbours in structure and some others; about 9.5% of the full set was active somewhere. Unless noted, the call rests on the fitted dose curve; in most records, active means well fitted inhibition curve with a large enough effect; inconclusive means small, poorly fitted or top-dose-only effect, or another doubt; inactive means no such curve, though single readings can be large or run the other way. Potency means the concentration at half of the fitted maximal effect.
SMILES,NS1 function inh,RE007 growth inh,Pf growth 48h,SARS PLpro yeast,Pf growth 96h
CCOC(=O)C1CCN(C(=O)CN(c2cc(OC)ccc2OC)S(=O)(=O)c2ccccc2)CC1,-10.1%,5.8%,13.1µM*,-2.4%,?
CCOC(=O)CN1C(=O)C(Sc2n[nH]c(-c3ccccc3)n2)CCc2ccccc21 (stereo unspecified),-7.6%,5.2%,·,3.4%,5.86µM*
CCn1c(CN2CCN(c3ccc(Cl)cc3)CC2)nc2ccccc21,-40.6%,0.4%[3.69 µM],11.7µM*,25.9%,?
CCOC(=O)c1ccccc1NC(=O)CSc1nnc(Cc2cccn2C)n1-c1ccc(F)cc1,-6.4%,-8.1%,?,-5.8%,58.5%
COc1ccc(O)c(/C=N/NC(=O)CCC(=O)Nc2ccc(F)cc2)c1,15.9%,4.5%,-13.3%,1.9%,45.2%
O=C(CCNS(=O)(=O)c1ccc(Cl)cc1)NCc1cccs1,·,3.8%,-20.2%,-1.7%,39.6%
COC(=O)[C@@]12CCCCN1[C@H](c1ccc(-c3cccc(Cl)c3)c(OC)c1)[C@H]1C(=O)N(C)C(=O)[C@H]12,·,1.1%,?,1.1%,?
Nc1ccc(S(=O)(=O)NCc2nccs2)cc1,-1.7%,·,·,·,·
O=C(CSc1ccc([N+](=O)[O-])cc1)NNC(=O)c1ccccc1F,20.4%,8.3%,0.0%,1.4%,11.1%
CC1(C)CC2CC(C)(CN2C(=O)CN2C(=O)c3ccccc3C2=O)C1 (stereo unspecified),-0.7%,43.6%,8.2%,-1.0%,·
Cc1cccc(N=CC=C2OC(C)(C)C(C)(C)O2)c1,-1.7%,-13.4%,?,22.5%,14.7%
CC1=Nc2ccccc2/C1=C/c1c(C)[nH]c2ccccc12,·,-5.3%,·,·,·
O=C(Nc1ccccc1)O/N=C/c1ccncc1,-4.7%,-8.7%,5.7%,0.0%,?
Cc1cc(C2=NNC(=NC3CCCCC3)SC2)c(C)n1-c1c(C)n(C)n(-c2ccccc2)c1=O,·,-21.4%,6.57µM*,2.5%,13.1µM*
CC(Cl)C(=O)Nc1cc(C(F)(F)F)ccc1N1CCOCC1 (stereo unspecified),0.0%,6.3%,?,-1.8%,?
CCC(C)(C)C1CCC2(CC1)NC(=O)N(CC(=O)NCCc1ccc(OC)c(OC)c1)C2=O (stereo unspecified),·,24.5%,11.7µM*,-7.8%,?
CCCCn1c(NC(=O)c2ccccc2)c(C#N)c2nc3ccccc3nc21,-45.8%,-4.1%,5.86µM*,-19.9%,·
CCC(=O)NCCC(c1ccco1)c1ccccc1OC (stereo unspecified),?,4.6%,?,-6.6%,10.4µM*
Cc1cc(C)n2nc(SCC(=O)N3CCN(c4ccc(F)cc4)CC3)nc2n1,·,-11.1%,?,8.1%,6.57µM*
CC(=O)Nc1ccc(NC(=O)c2c(C)nn(Cc3ccccc3)c2Cl)cc1,-2.2%,0.0%,5.6%,1.9%,-28.5%
O=C(O)/C=C/c1cn(-c2ccccc2)nc1-c1ccccc1,-46.3%,-5.1%,15.6%,-0.2%,5.86µM*
O=C(NC12CC3CC(CC(C3)C1)C2)c1cccnc1Cl,18.7%,13.3%,4.0%,4.3%,11.7µM*
COc1ccc2[nH]cc(CCn3ccc(O)c(C/C=C/c4ccccc4)c3=O)c2c1,?,-6.7%,9.28µM*,0.1%,?
O=C(Nc1cccnc1)c1ccc(Cl)c(S(=O)(=O)N2CCc3ccccc32)c1,·,-13.0%,2.62µM*,-2.4%,3.7µM*
COc1ccccc1NC(=S)NCC1CCCO1 (stereo unspecified),2.1%,3.8%,0.5%,-4.0%,?
SMILES,NS1 function inh,RE007 growth inh,Pf growth 48h,SARS PLpro yeast,Pf growth 96h
CC(Sc1n[nH]c(-c2cccs2)n1)C(=O)N1CCCC1 (stereo unspecified),·,0.8%,·,-2.8%,·
O=C(C1CCCN(c2ncnc3c2nc2n3CCCCC2)C1)N1CCN(c2ccccc2)CC1 (stereo unspecified),-31.3%,13.3%,?,?,?
COc1ccc(OC)c(/C=C/C(=O)OCC(=O)NCc2cccs2)c1,·,1.1%,-17.6%,1.1%,?
CC1CCC(=C(C#N)C(=O)Nc2cccc(Cl)c2)CC1 (stereo unspecified),-11.4%,2.5%,?,0.5%,14.7µM*
O=c1oc2ccccc2c(Nc2ccccc2)c1CN1CCCCC1,-0.2%,10.5%,?,-1.1%,?
Cc1cc(S(=O)(=O)Nc2ccc(C(=O)NCC(c3ccccc3)N(C)C)cc2)ccc1F (stereo unspecified),9.1%,-22.4%,-15.3%,-1.2%,10.4µM*
CC(=O)c1cccc(NC(=O)c2ccccc2N(C)S(=O)(=O)c2ccc(C)cc2)c1,-0.1%,-3.1%,?,0.7%,13.1µM*
CS(=O)CCC(NS(=O)(=O)c1ccccc1)C(=O)O (stereo unspecified),-1.4%,9.2%,?,9.2%,9.28µM*
COc1ccc(Cn2c(O)c(C=Nc3ccc(OC)cc3)c3ccccc3c2=O)cc1,11.1%,-1.6%,-7.0%,16.6%,-3.6%
COc1ccc(OC)c(N(CC(=O)NCCc2ccc(OC)c(OC)c2)S(=O)(=O)c2ccccc2)c1,-3.3%,20.0%,?,0.6%,26.4%
C=CCNC(=O)c1ccccc1NC(=O)c1ccc(Cl)c(S(=O)(=O)Nc2cc(C)ccc2C)c1,-6.5%,-1.9%,?,5.2%,8.28µM*
CCCCC(OC(=O)CN1C(=O)COc2ccccc21)C(=O)NC1CCCCC1 (stereo unspecified),-0.9%,8.9%,-6.7%,-5.6%,20.7%
CC1(C(=O)NCc2ccccc2)CN(S(C)(=O)=O)CC(=O)N1CCc1c[nH]c2ccccc12 (stereo unspecified),·,0.0%,·,·,·
COc1cccc(NC(=S)N2CCN(C(c3ccccc3)c3ccccc3)CC2)c1,2.1%,-0.6%,26.3%,?,31.5%
CCN(CC)C(=O)CSc1nc2c(sc(=S)n2Cc2ccco2)c(=O)n1-c1ccccc1,23.7%,-1.9%,?,-1.3%,7.38µM*
O=S(=O)(c1ccc(F)cc1)N1CCN(c2nc(-c3ccc(F)cc3)cs2)CC1,17.3%,-4.0%,?,1.4%,?
c1ccc2sc(Sc3ncnc4sccc34)nc2c1,-25.3%,-8.6%,1.85µM*,3.3%,0.738µM*
CC(=O)N/C(=C/c1ccc2c(c1)OCO2)C(=O)NCc1ccccc1,0.2%,-19.4%,12.7%,-0.6%,-12.5%
CCc1cc(=O)oc2c3c(cc(OCC(=O)NC4CC4)c12)OC(C)(C)CC3,-4.6%,12.9%,?,-1.2%,4.15µM*
COc1ccc(C(=O)N2CCCN(C)CC2)cc1S(=O)(=O)N(C)Cc1ccccc1,·,1.7%,?,4.1%[6.58 µM],?
Cc1nc(SCC(=O)Nc2ccccc2Cl)c2c(C)c(C)sc2n1,·,-2.9%,5.22µM*,-3.4%,?
